# Only a selection was taken, and hits are over-represented in it overall.
# Algae TAG accum – inducers of triacylglycerol accumulation in Chlamydomonas reinhardtii algae | Chlamydomonas reinhardtii TAG, Nile Red fluorescence, 72 h | calls only at 10 µM (by protocol) | actives 0.84% (n = 44,000) | AID 1159537; call rule not given here;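 note: hits raise Nile Red signal meaning more stored TAG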
# Calls only; 0 = inactive; + = active, no number.
SMILES,Algae TAG accum
c1ccc(CCN2CCN(c3ccccc3)CC2)cc1,+
Cc1ccc(NC(=O)C(=O)NCCc2ccc(Cl)cc2)cc1C,0
CN1CCN(CCOCCOc2ccccc2-c2ccccc2)CC1,0
Cc1cccc(NC(=O)COc2ccc(Cl)cc2)c1,0
COc1ccc(CN2CCCN(C)CC2)c(OC)c1,0
CC1CCc2c(sc(NC(=O)c3ccccc3[N+](=O)[O-])c2C(N)=O)C1 (configuration not stated),0
Cc1ccc(Cn2cnc3c(cnn3-c3ccccc3)c2=O)c(C)c1,+
CC(C)c1ccc(CN(C)C2CCN(C)CC2)cc1,0
COc1ccc(CCC(=O)Nc2ccc(C(C)=O)cc2)cc1,0
O=C(NCCCc1ccccc1)c1ccccc1F,0
CCNC(=O)c1c(NC(=O)c2ccccc2Cl)sc2c1CCCC2,0
Cc1ccc(C(=O)NCc2ccncc2)c(Cl)c1,0
CCN1CCN(CC2CCCCC2)CC1,0
Cc1ccc(C)c(OCC(=O)Nc2ccc([N+](=O)[O-])cc2)c1,0
O=C(COc1ccc(Cl)cc1)Nc1nccs1,0
CCOc1ccc2nc(CCC(=O)O)[nH]c2c1,0
Cc1ccc(CN(C)C2CCN(C)CC2)s1,+
COc1cccc(CN(C)C2CCN(C)CC2)c1,0
COc1cc(C)c(CN2CCN(Cc3ccc4c(c3)OCO4)CC2)cc1C,+
CN1CCC(N(C)Cc2cccs2)CC1,0
Cc1noc(NS(=O)(=O)c2ccc(NC(=O)CCCOc3ccccc3)cc2)c1C,0
CN1CCN(CCOCCOc2ccc(Cl)cc2C(C)(C)C)CC1,0
O=C(Nc1ccc(S(=O)(=O)N2CCCC2)cc1)c1ccc(Cl)cc1Cl,+
Cc1cc(C)n(-c2cc(N3CCN(S(=O)(=O)c4ccccc4)CC3)ccc2[N+](=O)[O-])n1,0
CN1CCN(CCCc2ccccc2)CC1,0
SMILES,Algae TAG accum
COc1ccccc1CC(=O)Nc1cccc([N+](=O)[O-])c1C,0
COc1ccccc1NC(=O)C(=O)NCc1cccs1,0
O=C(CNC(=O)C1CCCCC1)Nc1nc(-c2ccccc2)cs1,0
Cc1ccc(N(Cc2ccc(C(=O)O)cc2)S(C)(=O)=O)cc1C,0
OC(COc1ccc(Cl)cc1Cl)CN1CCc2ccccc2C1 (configuration not stated),0
COc1ccc(CCNC(=O)CSc2nc3sc4c(c3c(=O)[nH]2)CCC4)cc1OC,0
Nc1ccc2noc3c2c1C(=O)c1ccccc1-3,0
CN1CCC(N(C)Cc2cccc(Oc3ccccc3)c2)CC1,+
CC(C)NC(=O)CN(Cc1ccccc1)S(=O)(=O)c1cc(Cl)ccc1Cl,0
Cc1ccc(NC(=O)C(=O)NCc2ccc(F)cc2)c(C)c1,0
CN1CCN(CCOCCOc2c(Cl)cc(Cl)cc2Cl)CC1,0
COc1ccc(NS(=O)(=O)c2ccc(NC(=O)c3ccc([N+](=O)[O-])cc3)cc2)cc1,0
O=C(Cc1ccccc1)Nc1ccccc1I,0
Cc1cc(OCCCCN2CCN(C)CC2)cc(C(C)C)c1,+
CN1CCC(N(C)Cc2ccc(Cl)c(Cl)c2)CC1,0
Cc1c(N/C=C/C(=O)c2cccs2)c(=O)n(-c2ccccc2)n1C,+
C=CCc1ccccc1OCC(O)CN1C(C)CCCC1C (configuration not stated),0
Cc1cc(OCC(=O)N2CCN(c3ccc([N+](=O)[O-])cc3)CC2)ccc1Br,0
C=CCc1cc(C)ccc1OCCOCCN1CCN(C)CC1,0
CCOc1ccc(CN(C)C2CCN(C)CC2)cc1,0
Cc1ccc(OCCOCCN2CCN(C)CC2)c(I)c1,+
CCN1CCN(C2CCC(c3ccccc3)CC2)CC1 (configuration not stated),+
COc1ccc(OC)c(S(=O)(=O)N(C)C2CCCCC2)c1,0
O=C(Nc1ccc(S(=O)(=O)N2CCCC2)cc1)c1ccccc1I,0
CN1CCN(CCCOc2ccc(Br)cc2)CC1,+
SMILES,Algae TAG accum
CC(=O)N(C1=C(N(C)C)C(=O)c2ccccc2C1=O)c1ccc(Cl)c(Cl)c1,+
Cc1cc(Br)ccc1OCCN1CCN(C)CC1,0
Cc1cccc(NC(=O)c2ccccc2N(Cc2ccccc2)S(=O)(=O)c2ccccc2)c1,0
Cc1cc(C)cc(NS(=O)(=O)c2cccs2)c1,0
NS(=O)(=O)c1ccc(CNC(=O)c2cc(-c3ccc4c(c3)OCO4)nc3ccccc23)cc1,0
O=C1C(=O)N(c2ncccn2)C(c2ccc([N+](=O)[O-])cc2)C1=C(O)c1ccc(F)cc1 (configuration not stated),0
O=C1CC(c2ccccc2F)c2cc3c(cc2N1)OCO3 (configuration not stated),0
COc1ccc(C(=O)Nc2ccc(S(N)(=O)=O)cc2)cc1,0
Cc1cc(Br)ccc1OCCCN1CCCC1,0
CC(C)(C)c1ccc(C(=O)N2CCN(c3ccccc3[N+](=O)[O-])CC2)cc1,0
